Reference: the GenesisPotency data set
Out of some 290,000 compounds screened, about 3,000 (1%) were called active. No stated cut-off is given here; in the data, active means inhibition mostly above about 36% (no sharp cut-off); inactive means mostly below about 34%. The sample as a whole holds a higher share of actives than the screen did.

biological target: T1, Nucleotide-binding oligomerization domain-containing protein 1, Homo sapiens (UniProt Q9Y239); assay: inhibition of NOD1-driven NF-kB reporter – cell-based, luminescence, uHTS, primary screen (AID 1578)
T1 sequence (whole entry): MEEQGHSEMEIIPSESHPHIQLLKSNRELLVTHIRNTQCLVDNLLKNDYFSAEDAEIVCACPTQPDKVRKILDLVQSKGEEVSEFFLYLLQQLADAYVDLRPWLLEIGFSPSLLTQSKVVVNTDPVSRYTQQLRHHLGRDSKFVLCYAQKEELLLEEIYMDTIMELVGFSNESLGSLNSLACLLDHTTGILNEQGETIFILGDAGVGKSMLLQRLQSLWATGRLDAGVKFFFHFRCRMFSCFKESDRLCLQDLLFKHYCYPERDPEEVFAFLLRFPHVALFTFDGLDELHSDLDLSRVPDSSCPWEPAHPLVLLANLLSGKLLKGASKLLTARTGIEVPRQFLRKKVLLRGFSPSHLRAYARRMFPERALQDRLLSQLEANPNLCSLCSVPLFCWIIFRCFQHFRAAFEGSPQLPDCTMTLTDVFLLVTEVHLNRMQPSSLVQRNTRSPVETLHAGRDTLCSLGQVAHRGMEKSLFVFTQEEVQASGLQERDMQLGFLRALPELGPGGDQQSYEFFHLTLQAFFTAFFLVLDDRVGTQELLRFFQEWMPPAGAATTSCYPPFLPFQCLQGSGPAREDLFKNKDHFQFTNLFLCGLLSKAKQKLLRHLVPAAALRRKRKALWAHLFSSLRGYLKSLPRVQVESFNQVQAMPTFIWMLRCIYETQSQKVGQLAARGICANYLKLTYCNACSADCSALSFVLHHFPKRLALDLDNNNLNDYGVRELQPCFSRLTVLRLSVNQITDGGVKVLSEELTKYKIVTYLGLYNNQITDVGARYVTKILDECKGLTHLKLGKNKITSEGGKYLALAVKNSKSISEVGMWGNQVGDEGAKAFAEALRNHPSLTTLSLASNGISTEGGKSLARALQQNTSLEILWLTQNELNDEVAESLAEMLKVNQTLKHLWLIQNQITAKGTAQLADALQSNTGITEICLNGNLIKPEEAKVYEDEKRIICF

| Structure (SMILES) | outcome |
| --- | --- |
| O=c1cc(C(F)(F)F)[nH]c2ccc(OC(F)(F)F)cc12 | active |
| O=C(CCl)N(c1ccccc1)c1ccccc1 | active |
| CCC(C)N(CC(=O)Nc1cccc(C)c1C)C(=O)CCl (stereo unspecified) | active |
| CCOc1cc(S(=O)(=O)NCc2ccncc2)ccc1Cl | active |
| CN1C(=O)/C(=C/c2ccccc2Cl)Sc2ccc(C(=O)N3CCCC3)cc21 | active |
| O=c1c2c(nc3c(-c4ccc(Cl)cc4)c[nH]n13)CCC2 | active |
| O=c1cc(CSc2ccc(Cl)cc2)nc(-c2ccccn2)[nH]1 | active |
| CCCCCn1c(SCCc2ccccc2)nc2c1c(=O)[nH]c(=O)n2C | active |
| Cc1csc2ncnc(N3CCN(S(=O)(=O)c4cccc(C(F)(F)F)c4)CC3)c12 | active |
| O=C(/C(=C/c1ccc(Cl)cc1)c1nc2ccccc2[nH]1)c1ccccc1 | active |
| Cc1[nH]n(-c2ccccc2)c(=O)c1/C=N/NC(=O)c1cccc([N+](=O)[O-])c1 | active |
| Cc1cccc(C(=O)NNC2=C(C(=O)C(F)(F)F)CCC2)c1O | active |
| COc1cc(OC)cc(-c2cc3nc(C)c(CCC(=O)O)c(C)n3n2)c1 | active |
| COc1ccc(-c2csc3ncnc(NCCN4CCOCC4)c23)cc1 | active |
| Cc1ccc(Nc2cc(C)nn2-c2nc(C)cc(=O)[nH]2)cc1 | active |
| C=CS(=O)(=O)c1ccc(Oc2ccc(S(=O)(=O)C=C)cc2)cc1 | active |
| O=C(N/N=C/c1ccc([N+](=O)[O-])s1)c1ccccc1Br | active |
| Br.CCCCCCCn1c2c(c(=N)c3c1CCC3)CCCC2 | active |
| O=C(c1cnc(N2CCN(c3ccccn3)CC2)c2ccccc12)N1CCN(c2cccc(Cl)c2)CC1 | active |
| C=CCn1c(Oc2ccccc2F)nc2c1c(=O)n(C)c(=O)n2C | active |
| O=C(NNC(=O)c1ccccc1OCc1ccc(F)cc1)c1ccccc1O | active |
| COC(=O)Cc1[nH]n(-c2nc3ccccc3s2)c(=O)c1C(C)=Nc1ccc(C)cc1 | active |
| COc1ccccc1N1CCN(c2nc(C)nc3c2oc2ccccc23)CC1.Cl | active |

| Structure (SMILES) | outcome |
| --- | --- |
| O=S(=O)(Nc1cccc2ncccc12)c1cccs1 | active |
| Cc1ccc(S(=O)(=O)c2cc3cc(Br)ccc3oc2=O)cc1 | active |
| CN(c1ccccc1)S(=O)(=O)c1ccc(NC(=O)c2nc(S(C)(=O)=O)ncc2Cl)cc1 | active |
| CC(Oc1ccc(Br)cc1)C(=O)Nc1nc(-c2ccccn2)cs1 (stereo unspecified) | active |
| COc1ccc(NC(=O)/C(Cl)=C(/Cl)S(=O)(=O)Cc2ccccc2)cn1 | active |
| Cc1ccc(S(=O)(=O)c2ncccc2[N+](=O)[O-])cc1 | active |
| COC(=O)c1ccc(Nc2c([N+](=O)[O-])c(=O)oc3ccccc23)cc1 | active |
| O=C(NC(NC(=S)Nc1ccc(Cl)cc1Cl)C(Cl)(Cl)Cl)c1cccc([N+](=O)[O-])c1 (stereo unspecified) | active |
| CCn1nc(C)c(NC(=O)/C=C/c2ccc(OC)c(COc3ccc(Br)cc3)c2)c1C | active |
| CC(C)c1ccc(-n2c(-c3ccccc3)c[n+]3c2CCc2ccccc2-3)cc1.[Br-] | active |
| COc1cc(F)ccc1CN1CCC(C(=O)Nc2ccc(Oc3ccccc3)nc2)CC1 | active |
| C=CCn1nc([N+](=O)[O-])nc1Sc1cccc2cccnc12 | active |
| COc1ccc(NC(=O)/C(Cl)=C(/Cl)S(=O)(=O)Cc2ccc(C)cc2)cn1 | active |
| Cc1cnc(NC(=O)C2CC(=O)N(c3cccc(Cl)c3)C2)s1 (stereo unspecified) | active |
| Cc1cc(Cl)c(S(=O)(=O)N2CCCCCC2)cc1OCC(=O)NC1CCCCC1 | active |
| CCOC(=O)c1cccc2c1-c1ccccc1/C2=N/O | active |
| Cc1ccc(Cl)cc1N1CCN(C(=O)CSc2nnc3n2C(C)(C)Cc2ccccc2-3)CC1 | active |
| COc1ccc(-n2c(C)c(C(C)=O)c3cc(O)ccc32)cc1 | active |
| CCS(=O)(=O)c1ncc(Cl)c(C(=O)Nc2ccc(S(=O)(=O)N(C)c3ccccc3)cc2)n1 | active |
| CCCCN(CC)S(=O)(=O)c1ccc(C(=O)Nc2nnc(-c3ccccc3Cl)o2)cc1 | active |
| Cc1ccc(C(=O)N/N=C/c2ccc([N+](=O)[O-])s2)cc1 | active |
| CC1=C(C(=O)OCc2ccc3c(c2)OCO3)C(c2ccccc2)NC(=O)N1 (stereo unspecified) | active |
| O=C(O)CCSc1nnc(-c2ccc3c(c2)OCO3)o1 | active |

| Structure (SMILES) | outcome |
| --- | --- |
| c1ccc(CNc2ncnc3ccccc23)cc1 | inactive |
| CCCC1/C(=N/O)CC(c2ccccc2)NC1c1ccccc1 (stereo unspecified) | active |
| NC(=O)c1cc2ccncc2c2ccccc12 | active |
| Cc1ccc(-n2nc3c(=O)n(C(C)C(=O)NCCc4cccs4)nc(C)c3c2C)cc1 (stereo unspecified) | active |
| O=C(c1ccc(S(=O)(=O)c2cccc(Cl)c2)c([N+](=O)[O-])c1)N1CCN(Cc2ccccc2)CC1 | active |
| N#C/C(=C(/O)COc1ccc(Cl)cc1)c1nc2ccccc2s1 | active |
| Cc1ccc(N=c2oc3cc(O)ccc3cc2C(N)=O)cc1 | active |
| COc1cc(OC)c(N(C)S(=O)(=O)c2cccc(C(=O)OCC(=O)c3c[nH]c4ccccc34)c2)cc1Cl | active |
| CSCc1nnc(NC(=O)c2ccc(S(=O)(=O)N(CC(C)C)CC(C)C)cc2)o1 | active |
| Cc1ccc(Cl)c(NC(=O)COC(=O)c2ccccc2C(=O)c2ccc(Cl)c([N+](=O)[O-])c2)c1Cl | active |
| COc1ccc(-c2cc(=O)oc3cc(OC(=O)C4CCCCC4)c(Cl)cc23)cc1 | active |
| O=C(NC1CCCCC1)C(c1cccnc1)N(C(=O)CCl)c1ccc(F)cc1 (stereo unspecified) | active |
| N#CC(C#N)=C(Nc1ccc(F)cc1)SCc1cccc(Br)c1 | active |
| Cc1ccc(Cl)cc1N1CCN(C(=O)c2cc3c(=O)[nH]c4ccccc4c3n2C)CC1 | active |
| COc1nc(Nc2nc3ccccc3c(=O)[nH]2)nc2ccc(C)cc12 | active |
| CCn1nc(C)cc1C(=O)NC1CCCc2c1cnn2-c1ccc(C)c(C)c1 (stereo unspecified) | active |
| Cn1c(=O)c2c(nc(NCc3ccco3)n2C/C=C/c2ccccc2)n(C)c1=O | active |
| CCOc1ccc(Nc2nc(N)nc(CCl)n2)cc1 | active |
| O=[N+]([O-])c1ccc(Oc2ccc(F)cc2Br)c2ccncc12 | active |
| Cc1ccc(NC(=O)c2cnc(N3CCN(c4ccccn4)CC3)c3ccccc23)c(Br)c1 | active |
| N#C/C(=C(/O)COC(=O)CSc1ccc2ccccc2c1)c1nc2ccccc2[nH]1 | active |
| Cc1[nH]c2ccccc2c1C(=O)CCl | active |
| COc1cc(OC)cc(C(=O)Nc2nc(-c3ccccc3)c(-c3ccccc3)o2)c1 | active |

| Structure (SMILES) | outcome |
| --- | --- |
| COc1ccccc1CN(Cc1nc2ccccc2c(=O)[nH]1)S(=O)(=O)c1ccc2ccccc2c1 | active |
| Cc1cc(C)cc(OCC(=O)OC/C(O)=C(\C#N)c2nc3ccccc3[nH]2)c1 | active |
| COc1cccc(Nc2nc(NCCO)c3ccccc3n2)c1.Cl | active |
| Cc1cccc(NC(=S)N/N=C/c2ccc([N+](=O)[O-])s2)c1 | active |
| Cc1ccc2nc(-c3ccc4c(c3)OCCO4)cn2c1 | active |
| Cc1onc(-c2c(F)cccc2Cl)c1C(=O)Nc1nnc(C(F)(F)F)s1 | active |
| CCn1c(=O)c2c(cnn2C)c2ccccc21 | active |
| Cc1c(C#N)c(NC(=O)CCl)n(Cc2cccs2)c1C | active |
| CC(NC(=O)OCc1ccccc1)C(=O)Oc1cc2oc(=O)cc(-c3ccccc3)c2cc1Cl (stereo unspecified) | active |
| COc1ccc(S(=O)(=O)Nc2ccccc2C(=O)Nc2nc(-c3ccc(F)cc3)cs2)cc1OC | active |
| Cc1ccc2[nH]c3c(N4CCN(Cc5ccccc5)CC4)ncnc3c2c1 | active |
| CCc1nnc(NC(=O)c2nc(S(=O)(=O)Cc3ccc(C)cc3)ncc2Cl)s1 | active |
| O=[N+]([O-])c1ccc(NC(=S)NCCc2ccc(Cl)cc2)cc1 | active |
| COc1ccccc1OCC(=O)OC/C(O)=C(\C#N)c1nc2ccccc2[nH]1 | active |
| COc1ccc2c(C(=O)CCl)c[nH]c2c1 | active |
| Cc1ccc(-n2nc3c(=O)n(C(C)C(=O)NCCC4=CCCCC4)nc(C)c3c2C)cc1 (stereo unspecified) | active |
| COc1cccc(-n2nnnc2S(C)(=O)=O)c1 | active |
| Cc1ccccc1-c1cc(C(=O)Nc2sc(C(=O)OC(C)C)c(C)c2C#N)c2ccccc2n1 | active |
| Oc1c(I)cc(I)c2cccnc12 | active |
| O=C(/C=C/c1ccc([N+](=O)[O-])s1)N1CCCCC1 | active |
| Cc1cc(C(=O)CN2C(=O)c3ccccc3S2(=O)=O)c(C)n1CC1CCCO1 (stereo unspecified) | active |
| O=S(=O)(c1ccc2c(c1)OCCO2)N1CCN(c2ncnc3sccc23)CC1 | active |
| S=C(Nc1ccc(Cl)c(Cl)c1)NC1CCCCC1 | active |

| Structure (SMILES) | outcome |
| --- | --- |
| COc1cccc(-c2nnc3n2N=C(C(C)(C)C)CS3)c1 | active |
| Nc1c(Cl)ncnc1N/N=C/c1ccccn1 | active |
| CCCCN(CC)S(=O)(=O)c1ccc(C(=O)Nc2nnc(-c3cccs3)o2)cc1 | active |
| NC(=S)N/N=C\c1c(OCc2ccccc2Cl)ccc2ccccc12 | active |
| Cc1cc(C(=O)CSc2nc3ccccc3c(=O)n2C)c(C)n1CC1CCCO1 (stereo unspecified) | active |
| Cc1ncoc1C(=O)NC1CCCc2c1cnn2-c1ccc(C(C)(C)C)cc1 (stereo unspecified) | active |
| Cc1ccccc1NC(=O)/C=C/c1ccc([N+](=O)[O-])s1 | active |
| Cc1cc(N2CCOCC2)c2c(N)c(Br)cc(C)c2n1 | active |
| O=C(Cn1ncc(Cl)c(Cl)c1=O)c1ccc(Cl)cc1 | active |
| Cc1cc(Br)ccc1SCC(=O)OC/C(O)=C(\C#N)c1nc2ccccc2[nH]1 | active |
| Cc1cccc(N(Cc2cc(=O)[nH]c3ccccc23)C(=O)CCl)c1 | active |
| O=C(OCn1ncc(Cl)c(Cl)c1=O)c1ccccc1Cl | active |
| O=c1c2c(nc3c(-c4ccc(Cl)cc4)c[nH]n13)CCCC2 | active |
| COc1cc(C(=O)N/N=C(\c2ccccc2)c2ccccn2)cc(OC)c1OC | active |
| COc1ccc2c(c1)c(C(C)=O)c(C)n2-c1ccc(C(C)=O)cc1 | active |
| O=c1c2ccccc2nc(/C=C/c2ccc([N+](=O)[O-])o2)n1CCCO | active |
| Cc1ccc(C(=O)NC(=C(Cl)Cl)S(=O)(=O)c2ccccc2)cc1 | active |
| N#C/C(=C(/O)COC(=O)COc1cccc(Br)c1)c1nc2ccccc2[nH]1 | active |
| CN(c1ccccc1)S(=O)(=O)c1ccc(C(=O)Nc2nnc(-c3ccc(F)cc3)o2)cc1 | active |
